Hits are enriched below; roughly 1.6% of the tested compounds scored in any of these assays.
RN4220 kill = kills Staphylococcus aureus RN4220 | inhibition, % (no concentration beside the values) | S. aureus RN4220 growth, OD600, 16 h | 330,000 tested, 0.33% active; in the data active = inhibition above about 85%;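 also: plate controls were untreated cells for no effect and reference antibiotic for full effect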
PfHsp40 yeast = rescue of PfHsp40-mediated yeast toxicity. S. cerevisiae expressing PfHsp40, growth rescue, ATP luminescence. growth rescue, % at 12.5 µM. 340,000 tested, 0.68% active; in the data active = growth rescue above about 28%, passing the limit was not always enough; inconclusive = no clear call, values can overlap the other calls;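 also: yeast W303a lacking pdr1 and pdr3 grown in galactose medium; growth measured after three days at 30 °C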
CCHF vOTU inh-1 = blocks the CCHF virus ovarian tumor domain protease. CCHFV vOTU protease, Pep-AMC fluorescence. inhibition, % at 11.5 µM. 370,000 tested, 0.55% active; also: 0% = vehicle wells with enzyme and 100% = no enzyme wells
BJeLR viability = BJeLR cell viability loss; BJeLR (HRASV12) viability, CellTiter-Glo ATP luminescence, 48 h; inhibition, % (no concentration beside the values); 300,000 tested, 0.17% active; in the data active = inhibition above about 50%; inconclusive = no clear call, values can overlap the other calls
Sa ugtP lethal = kills S. aureus RN4220 lacking UgtP | growth inhibition, % (concentration not given with the values) | S. aureus RN4220 ugtP deletion, OD600 growth, 16 h | 330,000 tested, 0.54% active; in the data active = growth inhibition above about 68%;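 also: plate controls were untreated wells for no effect and antibiotic for full effect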
CCHF vOTU inh-2 = CCHFV vOTU protease inhibition, confirmation. shares compounds with CCHF vOTU inh-1. Recombinant CCHFV vOTU, Pep-AMC fluorescence. inhibition, % at 11.5 µM. 1,900 tested, 17% active. AID 686976
The depositor's hits bear a star; ? = inconclusive; · = not tested or not shown. Rule as the data show it, unless noted: active = inhibition above about 30%; inactive = the rest.

SMILES	RN4220 kill	PfHsp40 yeast	CCHF vOTU inh-1	BJeLR viability	Sa ugtP lethal	CCHF vOTU inh-2
CN1CCN(C(=S)NC(=O)/C=C/c2ccccc2Cl)CC1	7.4	0.8	-7.0	2.4	-1.9	·
Cc1cc(C)c(NS(=O)(=O)c2ccc3c(c2)NC(=O)CCS3)c(C)c1	55.4	-0.1	18.8	8.9	3.4	·
COc1ccc(CNc2ncnc3sccc23)cc1OC	2.2	-1.2	8.9	1.7	2.1	·
Cc1nc2c(C(=O)NCCC(C)C)c[nH]n2c(=O)c1Cl	-2.7	-1.0	26.6	-8.3	3.2	·
Cc1nnc(N/N=C/c2ccc([N+](=O)[O-])cc2)n1N	·	-0.2	121.6*	11.2	·	-6.3
Nc1cc(S(=O)(=O)O)cc2ccc(S(=O)(=O)O)cc12	1.3	16.0	43.9*	·	-2.1	-96.9
CC(C)(C)C(Cn1cncn1)=NOC(=O)Nc1ccc(Cl)cc1	3.2	·	·	·	2.9	·
O=C(COC(=O)c1cc2ccccc2cc1O)Nc1ccccc1F	4.1	-0.7	30.9*	·	-1.5	-23.6
Cc1cccc(NC(=O)CN2C(=O)S/C(=C\c3ccc(O)c([N+](=O)[O-])c3)C2=O)c1	-5.3	-0.5	30.6*	3.0	2.2	1.7
Cc1ccc(CN2C(Cc3ccccc3)C(=O)CS2(=O)=O)cc1 (stereo not drawn)	12.2	·	·	·	3.7	·
COc1ccc(C(=O)NCC(=O)NN=Cc2cn(C)c3ccccc23)cc1OC	-0.8	·	·	·	0.0	·
Cc1cc2c(cc1C)C(=O)C(Br)=C(N)C2=O	38.0	-1.0	78.0*	·	12.8	57.5*
NC(=S)NN=Cc1nccc2c(N)cccc12	·	·	64.2*	·	·	28.3
COc1cc(CN2CCN(C(C)C)C(CCO)C2)ccc1OCc1ccccc1 (stereo not drawn)	1.1	-0.6	30.0*	-7.4	5.3	-5.4
O=S(=O)(Nc1cc2nc3ccccc3nc2n1Cc1ccccc1)c1ccc(Cl)cc1	-1.9	0.1	111.3*	9.9	-16.3	67.2*
CCCc1nc2ccc(NC(=O)c3cccs3)cc2c(=O)n1Cc1ccc(Cl)cc1	-4.7	0.5	9.9	-4.8	-12.0	·
CC(C)Cn1c(N)c(C(=O)COC(=O)c2ccc(Cl)cc2)c(=O)n(C)c1=O	-7.2	0.1	16.2	5.4	1.3	·
O=C(NN=C/C(Br)=C/c1ccccc1)c1ccccc1[N+](=O)[O-]	7.5	·	·	·	16.4	·
COc1cccc(C=NNC(=O)C(=O)N2CCCC2)c1	-1.7	·	·	·	2.1	·
O=C(O)c1ccc(N/N=C/c2ccc(-c3ccc(Br)cc3)o2)cc1	·	-0.3	33.1*	-11.0	·	-2.9
Cc1cc(NN=Cc2ccco2)c2ccccc2n1	5.4	·	·	·	6.7	·
CC(C)C(C(=O)NCc1ccco1)N(C(=O)CNS(=O)(=O)c1ccccc1)c1ccccc1 (stereo not drawn)	0.1	2.0	33.9*	1.2	1.3	-13.4
CCO/C=C1\C(=O)N(c2ccccc2)C(=O)c2ccccc21	4.5	?	·	·	6.5	·
O=[N+]([O-])c1ccc(N=NN(CCO)CCO)cc1	1.4	1.4	15.4	0.4	11.2	·
CC(NC(=O)CS(=O)(=O)c1ccccc1)c1ccccc1 (stereo not drawn)	2.6	1.3	36.1*	-7.3	-2.7	-25.4
SMILES	RN4220 kill	PfHsp40 yeast	CCHF vOTU inh-1	BJeLR viability	Sa ugtP lethal	CCHF vOTU inh-2
CC(C)Oc1ccc(C=NNC(N)=S)cc1	9.0	·	·	·	-3.2	·
COC(=O)C1=C(c2ccc(OC(F)(F)F)cc2)C[C@@H]2CC[C@H]1N2C(=O)NCCOc1ccccc1	·	6.6	30.5*	·	·	10.0
COc1cc2c(c(OC)c1OC)-c1ccc(OC)c(=O)cc1C(NC(C)=O)CC2 (stereo not drawn)	1.5	-1.4	14.1	48.4	3.7	·
CCC1=C(OC(=O)N(CC)CC)N2C(=O)OC(=NCCOC)[C@]2(Cc2ccccc2)C2C1=CCC1C(=O)N(CC)C(=O)C12 (stereo partly drawn)	4.9	·	·	·	0.7	·
Clc1ccc(C(c2ccc(Cl)cc2)n2cc[n+](CC(OCc3ccc(Cl)cc3Cl)c3ccc(Cl)cc3Cl)c2)cc1 (stereo not drawn)	100.4*	-0.7	40.9*	·	100.1*	25.2
CC1(C(=O)Nc2cccc(OC(F)(F)F)c2)Cc2c(-c3cccc(C(F)(F)F)c3)ccnc2O1 (stereo not drawn)	·	·	40.5*	·	·	-4.2
CCN(CC)c1ccc(C(NC(=O)C(C)C)c2ccc3cccnc3c2O)cc1 (stereo not drawn)	·	·	24.3	·	·	·
CCCCC[C@@H]1C=C(C(=O)O)[C@H](c2ccc(Cl)c(Cl)c2)N1S(=O)(=O)c1ccc(C)cc1	27.5	-0.7	37.2*	·	19.1	21.0
COc1cc(NC(=O)c2cccs2)c(OC)cc1NC(=O)CCC(=O)Nc1ccc2ncccc2c1	10.5	0.4	-1.3	57.7*	-0.2	·
CC(C)(C)c1ccc(CC(=O)N2CCC2(C)C(=O)Nc2ccc(F)cc2F)cc1 (stereo not drawn)	·	·	20.8	·	·	·
CCOC(=O)Nc1sc(NS(=O)(=O)c2ccc(C)cc2)nc1C	-0.3	-0.6	29.7*	-0.9	0.4	-10.4
CC(=O)c1cccc(NC(=O)C2(C)Cc3c(-c4cccc(C(F)(F)F)c4)ccnc3O2)c1 (stereo not drawn)	·	·	33.3*	·	·	4.6
FC(F)(F)c1ccc(CN2CCN(Cc3ccco3)CC2)cc1	2.8	49.5*	-15.8	3.0	3.1	·
CC(O)C(=O)NN=Cc1ccccc1C(=O)O (stereo not drawn)	12.5	·	·	·	10.9	·
Cc1ccc(C)c(S(=O)(=O)Nc2ccc(O)c3ccccc23)c1	19.3	-0.4	62.3*	-9.4	5.4	-8.0
Nn1cnnc1N/N=C/c1cccc(Cl)c1Cl	·	-0.7	60.8*	3.9	·	-1.0
CC(=NCCO)c1c(O)n(C2CCCCC2)c(=O)[nH]c1=O	0.6	-0.2	1.9	2.5	-3.2	·
CCCn1nc(NS(=O)(=O)c2cccc3nonc23)c2cc3cccc(C)c3nc21	36.6	3.4	41.6*	2.9	-0.9	14.8
CC(C)c1ccc(C(c2c(O)c3ccccc3oc2=O)c2c(O)c3ccccc3oc2=O)cc1	·	·	37.3*	·	·	-6.8
CN(C)N=Cc1ccc([N+](=O)[O-])cc1[N+](=O)[O-]	5.5	·	·	·	-0.3	·
CN(C)c1ccc2nc3ccc(=O)cc-3sc2c1	·	·	76.5*	·	·	50.2*
CCOc1ccc(-c2c(C(=O)NN=C(C)c3ccncc3)nnn2-c2nonc2N)cc1	4.2	·	·	·	2.6	·
Cc1ccc(C)c(S(=O)(=O)N2CCN(Cc3ccc(O)c4ncccc34)CC2)c1	10.4	322.8*	4.4	15.6	-4.2	·
O=C1CCCN1CCCNCCCn1cnc2c(OCc3ccccc3)ncnc21	·	0.6	-6.3	·	·	·
COC(=O)N1CCc2c(sc(NC(=O)C3=COCCO3)c2C#N)C1	-0.3	1.0	-3.2	42.3	-3.6	·
CC(C)(C)C1COC(=O)C(Cc2ccc(F)cc2)CC=CCC(CC(=O)NCCO)C(=O)N1 (stereo not drawn)	4.4	·	·	·	-1.3	·
O=C(Nc1cc([N+](=O)[O-])ccc1O)NC1CCS(=O)(=O)C1 (stereo not drawn)	-0.1	0.8	35.8*	·	0.0	-6.0
COc1ccc(-c2nc(/C=C3\C(C)=Nc4ccccc43)c(O)o2)cc1	91.3*	-0.6	-0.4	-3.6	92.5*	·

Screening data from PubChem.
